Screens deposited in PubChem by several laboratories.
Only some compounds are listed: those with a hit (about 1.7% of all), similar ones and a draw of the others.
Measles CPE = compounds protecting cells from measles virus cytopathic effect, primary screen, measles RdRp inhibitor project, single point, MLSMR library, absorbance; Measles virus-infected cells, CPE protection; protection (pct of control), % at 4 µM; 1.5% of 140,000 active; AID 841, 2007; in the data active = protection mostly above about 24%, no sharp cut-off; inactive = mostly below about 26%
Smad3 inh = Smad3/FoxH1 peptide binding inhibitors, primary screen, biochemical, TR-FRET. Mothers against decapentaplegic homolog 3 (Homo sapiens), P84022. TR-FRET Smad3/Dy647-FoxH1 peptide binding, europium anti-His. inhibition, % at 25 µM. 0.29% of 88,000 active;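 active = compounds that reduce the energy-transfer binding signal between the protein and its labelled peptide by more than half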
Target sequence (P84022 whole entry, looked up): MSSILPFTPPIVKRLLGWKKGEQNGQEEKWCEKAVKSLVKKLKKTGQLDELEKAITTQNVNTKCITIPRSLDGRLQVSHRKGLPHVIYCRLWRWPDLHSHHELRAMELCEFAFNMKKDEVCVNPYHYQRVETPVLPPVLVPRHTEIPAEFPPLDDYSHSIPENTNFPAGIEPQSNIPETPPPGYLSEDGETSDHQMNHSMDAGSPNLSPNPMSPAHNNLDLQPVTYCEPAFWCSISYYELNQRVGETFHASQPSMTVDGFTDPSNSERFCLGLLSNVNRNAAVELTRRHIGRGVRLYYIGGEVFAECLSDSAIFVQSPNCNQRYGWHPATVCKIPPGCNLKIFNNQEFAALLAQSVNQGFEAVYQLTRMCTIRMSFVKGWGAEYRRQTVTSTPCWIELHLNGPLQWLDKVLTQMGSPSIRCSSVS
MT1-MMP txn act = MT1-MMP promoter reporter activation – cell-based, luciferase luminescence, primary screen; 0.16% of 86,000 active; HT1080 MT1-MMP promoter luciferase reporter, overnight; active compounds read high; activation factor at 10 µM;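 active = activation factor of at least 2 for MT1-MMP transcription at 10 µM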
Each line names hits and unclear results; the compound was inactive in the other large screens.

COc1ccccc1Nc1nc(N)nc(CSc2ncccn2)n1	none
CCCC[C@@H]1C[C@H]1C(NC(=O)c1ccccc1)c1ccccc1C(F)(F)F (stereo not given in full)	none (no result: Measles CPE, Smad3 inh)
c1ccc2c[n+](CCCC[n+]3ccc4ccccc4c3)ccc2c1	Smad3 inh 51 (no result: Measles CPE, MT1-MMP txn act)
O=C(COC(=O)c1cc(Cl)ccc1[N+](=O)[O-])NCc1ccc(Cl)cc1Cl	none (no result: Smad3 inh, MT1-MMP txn act)
CCNC(=S)N(CCc1cccc(C)c1)Cc1cc2cc(OC)c(OC)cc2[nH]c1=O	none (no result: Smad3 inh, MT1-MMP txn act)
O=C(O)c1cccc(C(=O)O)c1S(=O)Cc1ccccc1 (stereo not given)	none (no result: Measles CPE, MT1-MMP txn act)
CCOC(=O)[C@@H](O)Cc1cnc2ccccc2n1	none (no result: Measles CPE, MT1-MMP txn act)
CCOC(=O)Cn1c(S(=O)(=O)Cc2cccc(F)c2)nc(-c2ccccc2)c1-c1ccccc1	Measles CPE 31 (no result: Smad3 inh, MT1-MMP txn act)
Cc1ccc2c(c1)C(=O)c1ccccc1CS2=O (stereo not given)	none (no result: Smad3 inh, MT1-MMP txn act)
Cc1ccc(-n2c(C)cc(C(=S)N3CCOCC3)c2C)cc1C	none (no result: Smad3 inh, MT1-MMP txn act)
NC(=O)Cn1c(S(=O)(=O)Cc2ccccc2)nc2ccccc21	none (no result: Measles CPE)
Cc1cccc(Oc2cc(NC(=O)c3ccccc3)cc([N+](=O)[O-])c2)c1	none (no result: Smad3 inh, MT1-MMP txn act)
CCOC(=O)Cn1c(-c2ccccc2)nc2ccccc2c1=O	none (no result: Smad3 inh, MT1-MMP txn act)
Cc1ccc(N2CCN(C3=NC(=O)/C(=C\c4cn[nH]c4-c4ccccc4)S3)CC2)cc1	none (no result: Smad3 inh, MT1-MMP txn act)
N=C(N)c1ccc(N=Nc2c(O)ccc3c2[nH]c2ccccc23)cc1	Smad3 inh 102 (no result: Measles CPE, MT1-MMP txn act)
COc1cccc(-c2nc(CS(=O)CC(=O)NCCCOC(C)C)c(C)o2)c1 (stereo not given)	none
COc1ccc(CCNC(=O)Cn2cc(C(F)(F)F)cc(Cl)c2=O)cc1	none (no result: Smad3 inh, MT1-MMP txn act)
Cc1ccc(-c2nc3cc(N)ccc3o2)cc1	none (no result: MT1-MMP txn act)
O=C(CSc1nnc(Cc2ccccc2)o1)Nc1ccc2c(c1)OCO2	Measles CPE 20 (no result: MT1-MMP txn act)
CCc1c(C(=O)NCc2ccccc2Cl)[nH]c(C)c1C(C)=O	Measles CPE 34
CN1CCCCC1=NCCCn1cnc2c1c(=O)n(C)c(=O)n2C	Measles CPE 19 (no result: Smad3 inh, MT1-MMP txn act)
C[C@H]1CC(C)(C)C[C@@](OCCN2CCCCC2)(c2ccccc2)C1	none (no result: Measles CPE, MT1-MMP txn act)
O=C(Cn1cnc([N+](=O)[O-])c1)NC1CCCC1	none (no result: Smad3 inh, MT1-MMP txn act)
CN(C)C(=O)CSc1nnc2sc3ccccc3n12	none (no result: Measles CPE, Smad3 inh)
Cc1ccc(CSC2=CS(=O)(=O)c3ccccc3N2)cc1	none (no result: Smad3 inh, MT1-MMP txn act)
Cn1c(=O)c2c(ncn2CC(N)=O)n(C)c1=O	none
Cc1ccc(S(=O)(=O)N(C)C)cc1NC(=O)CCNC(=O)c1ccccc1Cl	Measles CPE 54 (no result: Smad3 inh, MT1-MMP txn act)
N#Cc1ccc(C23CC4(C2)[C@H](CN(Cc2cccnc2)[C@@H]4c2ccccc2)C3c2ccc(C(F)(F)F)cc2)cc1 (stereo not given in full)	none (no result: Measles CPE, Smad3 inh)
O=C(Nc1ccc2oc(Cc3ccc(Cl)cc3)nc2c1)c1cccnc1	none
Cc1ccc(NC(=O)COc2ccc(Br)cc2C)cc1	Measles CPE 26 (no result: Smad3 inh, MT1-MMP txn act)
O=C(O)[C@H]([C@H]1NCCS1)N1Cc2ccccc2C1	none (no result: Measles CPE, MT1-MMP txn act)
Cc1c(N=C2NC(=O)C(CC(=O)Nc3ccccc3)S2)c(=O)n(-c2ccccc2)n1C (stereo not given)	Measles CPE 38 (no result: MT1-MMP txn act)
COc1ccc2oc(C(=O)c3ccccc3)c(N)c2c1	MT1-MMP txn act 2.1
Nc1nc(SCC2CCCCC2[N+](=O)[O-])c2[nH]cnc2n1 (stereo not given)	none (no result: Measles CPE, MT1-MMP txn act)
O=C(O)CSc1ncccc1[N+](=O)[O-]	none (no result: Measles CPE, MT1-MMP txn act)
CCCCC(CC)CNC(=O)C1CC=CCC1C(=O)O (stereo not given)	none (no result: Smad3 inh, MT1-MMP txn act)
COC(=O)[C@@H]1C[C@H]2CC[C@H](O)C[C@H]2N1Cc1c(F)cccc1Cl	none (no result: Measles CPE, Smad3 inh)
COCCn1c(SCC(=O)Nc2nc(C)c(Cl)cc2Cl)nc2ccccc21	none
CCOC(=O)CC(NC(=O)C1c2ccccc2Oc2ccccc21)c1ccccc1Cl (stereo not given)	none (no result: Smad3 inh, MT1-MMP txn act)
CC(=O)Oc1ccc2oc(C)c(C(=O)N3CCOCC3)c2c1	Measles CPE 39
Clc1ccc(CN2CCCN(Cc3ccc(Cl)cc3)C2c2cc3ccccc3c3ccccc23)cc1	none (no result: Measles CPE, MT1-MMP txn act)
CCCCc1c(O)nc(SCC(=O)Nc2ccc3c(c2)CCC3)[nH]c1=O	Measles CPE 49
CCCCC(CC)CNC(=O)C1C2C=CC(C2)C1C(=O)O (stereo not given)	MT1-MMP txn act 2.1
FC(F)Sc1nc(-c2ccccc2)c(-c2ccccc2)n1C(F)F	Measles CPE 34 (no result: Smad3 inh, MT1-MMP txn act)
O=C1COC(c2ccccc2O)=NN1CCCN1CCCC1	none (no result: Measles CPE, MT1-MMP txn act)
O=C(CSc1nc2ccccc2n1-c1ccccc1)Nc1ncc(Cl)cc1Cl	Measles CPE 53 (no result: Smad3 inh, MT1-MMP txn act)
O=C1C2C3C=CC(C3)C2C(=O)N1Cc1ccc(CN2C(=O)C3C4C=CC(C4)C3C2=O)cc1 (stereo not given)	Measles CPE 38
